Compounds with a hit are over-represented: about 19% of the library has one in this group of screens.
HT1080NT lethal = kills 2HG-producing HT-1080-NT fibrosarcoma cells; HT-1080-NT fibrosarcoma viability, CellTiter-Glo ATP luminescence, 48 h; Potency, µM (doses to about 46.1 µM), without a hit: at the highest dose activity, negative = less viability, usual class: cytotoxic; 360,000 tested, 1.6% active; AID 686970;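 further: NT is the 2HG producing partner of a matched IDH1 knockdown line; 0% = DMSO-treated cells and -100% = media-only wells without cells; nearly all actives have a fitted effect of over 55% in size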
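Toxicity toward the 2HG-producing NT line was scored as %Activity, normalised to DMSO and no-cell wells, from CellTiter-Glo luminescence after 48 hours' treatment.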
HT1080 IDH1KD tx = kills HT-1080 cells with IDH1 knockdown | HT-1080 IDH1 knockdown viability, ATP luminescence, 48 h | Potency, µM (highest dose often 46.1 µM), for the others: at the top dose activity, negative = toxicity, actives largely listed as cytotoxic | 360,000 tested, 2% active | AID 686971;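 further: 0% = DMSO wells and -100% = cell-free medium wells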
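HT-1080-IDH1KD cells (IDH1 knocked down), 750/well in RPMI with 5% FBS, treated with compound 48 h at 37 degrees C. Viability by CellTiter-Glo luminescence, normalised to DMSO and no-cell wells; concentration-response curves classed.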
KB-3-1 cytotox = KB-3-1 parental cell cytotoxicity; KB-3-1 viability, CellTiter-Glo ATP luminescence, 72 h; AID 1347075; Potency, µM (highest dose often 46.1 µM), most hits filed as cytotoxic; 400,000 tested, 1.4% active; further: nearly all actives have a fitted effect of over 60% in size
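Parental KB-3-1 viability, qHTS format: 72 h compound exposure, 37 °C; CellTiter-Glo; media-only wells and DMSO plates as controls; concentration-effect fits on corrected data.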
TDP1 cell noCPT = qHTS for Inhibitors of human tyrosyl-DNA phosphodiesterase 1 (TDP1): qHTS in cells in absence of CPT. DT40 Tdp1-/- hTDP1 cells, no CPT, ATP luminescence, 48 h. Potency, µM (series often up to 46.2 µM), for inactives: top-dose activity change, negative = growth inhibition, actives largely listed as inhibitors. 420,000 tested, 15% active. AID 686978, 2013; further: nearly all actives have a fitted effect of over 55% in size
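DT40 Tdp1-/-;hTDP1 cells, no CPT (DMSO vehicle only), 400 cells/well; compounds pin-transferred; ≥48 hr, 37 °C; CellTiter-Glo 30 min RT dark, luminescence read.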
TDP1 cell CPT = DT40-hTDP1 cell growth loss with CPT; chicken DT40 Tdp1-/-;hTDP1 cells + 20 nM CPT, ATP luminescence, 48 h; Potency, µM (titrated, usually from 46.2 µM), for inactives: at the highest dose activity change, negative = growth inhibition, usual class: inhibitors; 420,000 tested, 12% active; further: nearly all actives have a fitted effect of over 55% in size
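Chicken DT40 Tdp1-/- cells stably complemented with human TDP1 were seeded at 400 cells/well in medium containing 20 nM camptothecin, exposed to pin-transferred compounds, and grown at 37 °C for at least 48 hr. Viability was read as ATP luminescence.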
KB-V1 MDR tox = KB-V1 MDR subline cytotoxicity. KB-V1 MDR cells viability, CellTiter-Glo, 72 h. 400,000 tested, 3.4% active. AID 1347076. Potency, µM (doses to about 46.1 µM), usual class: cytotoxic; further: nearly all actives have a fitted effect of over 60% in size
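Luminescent ATP read-out (CellTiter-Glo, 10 min) measures survival of drug-selected KB-V1 MDR cells after 72 h, 37 degrees C compound exposure. Medium: phenol-red-free DMEM, 10% FBS. Values from fitted concentration-response curves.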
* hit, by the source's call; i = inactive; u = inconclusive; x = not tested or not shown; [ ] = another dose, or the depositor's remark. The call rests on the fitted dose curve; in most records, active means well fitted curve in the direction sought with a large enough effect; inconclusive means small, poorly fitted or top-dose-only effect, or another doubt; inactive means no such curve, though single readings can be large; an effect the other way counts as inactive or inconclusive. Unless noted, on the % scale 0 is the no-effect control and ±100 the full control effect; potency means the concentration at half of the fitted maximal effect.

SMILES | HT1080NT lethal | HT1080 IDH1KD tx | KB-3-1 cytotox | TDP1 cell noCPT | TDP1 cell CPT | KB-V1 MDR tox
Cn1ccc2c(N3CCCC3)cc3c(c21)C1CCC3C1 (stereo not given) | -15% | -22% | i | 15µM* | 21µM* | i
CCCCOc1c(Br)cc(CNCCCN2CCOCC2)cc1OC | -28% | u | i | 13µM* | u | u
Cc1ccc2occ(/C=N/NC(=O)c3ccccc3Br)c(=O)c2c1 | -4% | -5% | i | -28% | u | i
Cc1ccc(CONC(=O)c2ccc(C)cc2)cc1 | 19% | 5% | i | 13% | -14% | i
Cc1c(N=c2scc(-c3ccccc3)n2CCO)c(=O)n(-c2ccccc2)n1C | 10% | 4% | i | u | -8% | i
CC1(C(=O)NCc2cccc(C(F)(F)F)c2)CCN1Cc1ccc(-c2ccccc2)o1 (stereo not given) | u | u | i | u | u | u
Cn1ccc2cc(-c3ccc4ncnc(NCc5cccs5)c4c3)ccc21 | x | x | 18µM* | x | x | u
C/C(=N\NC(=O)CNC(=O)C(c1ccccc1)c1ccccc1)c1ccc(C(C)(C)C)cc1 | u | u | u | 16µM* | 16µM* | i
O=C(Nc1cc(C(F)(F)F)ccc1Cl)c1cc(S(=O)(=O)NCc2ccccc2)ccc1F | x | x | i | u | u | i
COc1ccccc1NC(=O)c1cccc(S(=O)(=O)N2CCN(Cc3ccccc3)CC2)c1 | -2% | -1% | i | u | u | i
CCC(C)(C(=O)NC1CCCC1)N(C(=O)Cc1cccs1)c1c(C)n(C)n(-c2ccccc2)c1=O (stereo not given) | -1% | 8% | i | 0% | 1% | i
CSc1n[nH]c(NCc2cccs2)n1 | 6% | 8% | i | -9% | -15% | i
CCOC(=O)c1cccc(NC(=O)c2cc(CN3CCOCC3)on2)c1 | x | x | i | 2% | 2% | i
COc1ccccc1NC(=O)Nc1cnccn1 | 14% | 14% | u | -3% | -9% | 4.1µM*
CCCCCOc1ccc(NC(=O)C(=O)NCC2CCCN2CC)cc1 (stereo not given) | -13% | 0% | i | u | 16µM* | i
CC(=O)Nc1cccc(/C(C)=N\NC(=O)c2ccc(Cn3nc([N+](=O)[O-])c(Cl)c3C)o2)c1 | -2% | -7% | i | u | u | u
O=C(CSc1ccc2ccccc2c1)N1CCN(c2ccc(O)cc2)CC1 | -16% | u | i | 12µM* | 13µM* | i
C[C@H]1CCCCO[C@H](CN(C)C(=O)Nc2ccc(F)cc2)[C@@H](C)CN([C@@H](C)CO)C(=O)c2cc(NC(=O)Nc3ccc4c(c3)OCO4)ccc2O1 | 17% | -19% | i | u | 21µM* | i
CCOC(=O)c1cccc(NC(=O)c2cc3c(=O)n(Cc4cccnc4)ccc3nc2C)c1 | x | x | i | u | u | i
CCNC(=S)N1CCC(C(=O)c2ccc(Cl)cc2)CC1 | 2% | 4% | i | u | u | i
Cc1ccc2ncnc(NCCC(=O)O)c2c1 | 0% | 0% | i | -8% | u | i
Cc1nnc(N2CCN(C(=O)Nc3cc(F)ccc3F)CC2)c2nn(-c3ccc(Cl)cc3)c(C)c12 | x | x | i | 21µM* | 21µM* | u
Cc1ccc(-n2cc(CNCCn3nc(C)cc3C)c(-c3ccc(F)cc3)n2)cc1 | 21µM* | u | i | 23µM* | 15µM* | i
COc1cccc2c(SCC(=O)N/N=C/c3ccc(O)cc3O)cc(C)nc12 | u | u | u | 10µM* | u | i
CC(C)Oc1ccc(OCCCN2CCCCCC2)cc1 | -11% | -3% | i | -22% | -1% | i
SMILES | HT1080NT lethal | HT1080 IDH1KD tx | KB-3-1 cytotox | TDP1 cell noCPT | TDP1 cell CPT | KB-V1 MDR tox
COc1cccc(NS(=O)(=O)c2ccc3c(c2)NC(=O)C(C)S3)c1 (stereo not given) | -9% | -11% | i | u | u | i
O=C(c1cnn2c(C(F)F)cc(-c3ccccc3)nc12)N1CCc2ccccc21 | 2% | 3% | i | u | 18µM* | i
Cc1nnc(C)n1N | 20% | 18% | i | -22% | -4% | i
Cc1nn2c(-c3ccncc3)nnc2c2ccccc12 | 13% | 12% | i | u | u | i
Cc1ccc(CNC(=O)CSc2ncc3c(n2)-c2cc(Cl)ccc2N(C)S3(=O)=O)cc1 | x | x | i | u | u | i
CCC/C(O)=C1\C(=O)CC(c2ccccc2)CC1=NCCc1c(C)[nH]c2ccc(C)cc12 (stereo not given) | -13% | -4% | i | u | 18µM* | i
COc1ccc(S(=O)(=O)N2CCCCCC2)cc1C(=O)N(C)CC(=O)Nc1ccc(F)cc1 | -6% | 0% | i | u | -9% | i
O=C(Nc1ccccc1)Nc1ccc(Nc2ccccc2)cc1 | -16% | -2% | i | 7.3µM* | u | i
COCCn1c(=S)[nH]c2cc(C(=O)N3CCN(Cc4ccc5c(c4)OCO5)CC3)ccc2c1=O | u | -10% | 4.1µM* | 18µM* | u | 2.6µM*
O=C(COc1coc(CN2CCc3ccccc3C2)cc1=O)Nc1ccccc1F | 2% | 1% | i | -21% | 0% | i
COc1ccc(/C=N/OCC(=O)OCC(=O)N(C)c2ccccc2)cc1 | 12% | 13% | i | 2% | -1% | i
CC(C)c1ccc(N=C2N=C(N)c3ccccc32)cc1 | 18µM* | u | u | u | u | u
CCCS(=O)(=O)NC(=O)C1(C)CCCN(C(=O)c2c(OC)cccc2OC)C1 (stereo not given) | 0% | 24% | i | 1% | 11% | i
CC(=O)c1cccc(OCC(=O)Nc2ccccc2N2CCOCC2)c1 | 0% | -1% | i | u | 18µM* | u
Oc1cccc(C(O)CNCc2ccc(OCc3ccc(Cl)cc3Cl)cc2)c1 (stereo not given) | 23µM* | 16µM* | i | 15µM* | u | u
COc1ccc(CCc2cc(OC)c(OC)c(OC)c2)cc1 | 1.6µM* | u | 0.52µM* | 0.58µM* | 0.82µM* | 2.6µM*
O=C(NCc1cccnc1)c1cc(C2CCCCN2S(=O)(=O)c2cccc3cccnc23)on1 (stereo not given) | 8% | 11% | i | u | 12µM* | i
COc1ccc(Cl)cc1N(CC(=O)N(C)C)S(=O)(=O)c1ccc(C)c([N+](=O)[O-])c1 | 5% | 2% | i | 21µM* | u | i
